# Compound activity from PubChem.
# DT40 TDP1 CPT – qHTS for Inhibitors of human tyrosyl-DNA phosphodiesterase 1 (TDP1): qHTS in cells in presence of CPT; chicken DT40 Tdp1-/-;hTDP1 cells + 20 nM CPT, ATP luminescence, 48 h; Potency, µM (titrated, usually from 46.2 µM), inactives show at the top dose activity change, negative = growth inhibition, usual class: inhibitors; 420,000 compounds, 12% hits; note: nearly all actives have a fitted effect of over 55% in size
#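 Chicken DT40 Tdp1-/- cells stably complemented with human TDP1 were seeded at 400 cells/well in medium containing 20 nM camptothecin, exposed to pin-transferred compounds, and grown at 37 °C for at least 48 hr. Viability was read as ATP luminescence.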
# HT1080 IDH1KD tx – qHTS for induction of synthetic lethality in tumor cells producing 2HG: qHTS for the HT-1080-IDH1KD cell line. Potency, µM (series often up to 46.1 µM), without a hit: top-dose activity, negative = toxicity, most hits filed as cytotoxic. 360,000 compounds, 2% hits. HT-1080 IDH1 knockdown viability, ATP luminescence, 48 h;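 note: 0% = DMSO wells and -100% = cell-free medium wells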
#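 Assay cells: HT-1080 with IDH1 knockdown, 750 per well, RPMI/5% FBS. Exposure: 48 h at 37 °C following 2 h pre-incubation. Read: CellTiter-Glo luminescence; fitted concentration-response, curve class assigned.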
# HT1080NT lethal – qHTS for induction of synthetic lethality in tumor cells producing 2HG: qHTS for the HT-1080-NT fibrosarcoma cell line | HT-1080-NT fibrosarcoma viability, CellTiter-Glo ATP luminescence, 48 h | Potency, µM (doses to about 46.1 µM), for inactives: top-dose activity, negative = less viability, most hits filed as cytotoxic | 360,000 compounds, 1.6% hits;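 note: NT is the 2HG producing partner of a matched IDH1 knockdown line; 0% = DMSO-treated cells and -100% = media-only wells without cells; nearly all actives have a fitted effect of over 55% in size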
#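 Compounds were tested in concentration-response format on HT-1080-NT cells for 48 hours at 37 degrees C. Cell viability came from CellTiter-Glo luminescence; curves were classified by r2, response magnitude and activity.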
# KB-3-1 cytotox – qHTS assay for MDR1-selective chemotherapeutics: Primary screen using the parental adenocarcinoma cell KB-3-1; KB-3-1 viability, CellTiter-Glo ATP luminescence, 72 h; Potency, µM (titrated, usually from 46.1 µM), usual class: cytotoxic; 400,000 compounds, 1.4% hits; note: nearly all actives have a fitted effect of over 60% in size
#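 Screening of KB-3-1 cells (DMEM, 10% FBS, phenol-red free) ran from lowest to highest compound concentration; after 72 h at 37 °C viability was read luminescently and curves fitted.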
# TDP1 cell noCPT – qHTS for Inhibitors of human tyrosyl-DNA phosphodiesterase 1 (TDP1): qHTS in cells in absence of CPT; DT40 Tdp1-/- hTDP1 cells, no CPT, ATP luminescence, 48 h; 420,000 compounds, 15% hits; Potency, µM (highest dose often 46.2 µM), for inactives: at the highest dose activity change, negative = growth inhibition, usual class: inhibitors; note: nearly all actives have a fitted effect of over 55% in size
#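 Stably hTDP1-transfected Tdp1-null chicken DT40 cells were treated with library compounds minus camptothecin and grown for at least 48 hr at 37 °C, after which cellular ATP was quantified by luminescence.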
# KB-V1 MDR tox – qHTS assay for MDR1-selective chemotherapeutics: Primary screen using the drug-selected MDR subline cells KB-V1; KB-V1 MDR cells viability, CellTiter-Glo, 72 h; AID 1347076, 2019; 400,000 compounds, 3.4% hits; Potency, µM (top dose mostly 46.1 µM), actives largely listed as cytotoxic; note: nearly all actives have a fitted effect of over 60% in size
#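 Potencies derive from concentration-effect curves fitted to normalized luminescence (CellTiter-Glo) of KB-V1 cells treated for 72 h at 37 degrees C in phenol-red-free DMEM containing 10% FBS.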
# * hit, by the source's call; i = inactive; ? = inconclusive; nt = no result given. The list is not random: actives were taken first. Their share in the collection is about 19%. Calls come from the whole dose curve; as a rule, active = well fitted curve in the direction sought with a large enough effect; inconclusive = small, poorly fitted or top-dose-only effect, or another doubt; inactive = no such curve, though single readings can be large; an effect the other way counts as inactive or inconclusive. Unless noted, % is set by controls: 0 for no effect and ±100 for the full control effect; potency is the fitted concentration of half-maximal effect.
SMILES,DT40 TDP1 CPT,HT1080 IDH1KD tx,HT1080NT lethal,KB-3-1 cytotox,TDP1 cell noCPT,KB-V1 MDR tox
Cc1ccc(-c2cccc(CN3CCN(C4CCN(C(C)C)CC4)C(CCO)C3)c2)o1 (configuration not stated),?,?,?,i,7.3µM*,i
COC(=O)C1=C(C)N(Cc2ccccc2)C(=NCc2cc(OC)c(OC)c(OC)c2)N[C@H]1CCc1ccccc1,21µM*,-4%,-3%,i,16µM*,i
Cc1nc(C)c(-c2ccc(SCC(=O)Nc3cccc(F)c3)nn2)s1,16µM*,-17%,?,i,23µM*,?
O=C(c1ccc(CS(=O)c2ccccc2Cl)o1)N1CCOCC1 (configuration not stated),-7%,11%,-3%,i,13%,i
Cc1cc(N/N=C/c2cccc(Br)c2)nc2ccccc12,-22%,0%,-1%,i,-25%,21µM*
Brc1ccccc1-c1nnc(CSc2nncn2-c2ccccc2)o1,-14%,1%,-2%,i,-29%,i
CC1=C(c2ccc(C(C)C)cc2)S(=O)(=O)N=C1N1CCN(C(=O)c2ccco2)CC1,-23%,11%,0%,i,-16%,i
COc1cc2c(cc1OC)C(C)N(C(=O)c1ccc(Cl)c(S(=O)(=O)N3CCCCC3)c1)CC2 (configuration not stated),21µM*,-19%,-23%,12µM*,10µM*,i
Cc1ccc(NC(=O)CN2C(=O)COc3ccc(S(=O)(=O)N4CCCC4)cc32)cc1C,-1%,-7%,-6%,i,?,i
CCN(CC)c1c([N+](=O)[O-])c(=O)n(CC)c2ccccc12,?,-2%,1%,i,21µM*,i
Cc1ccc(C)c(NC(=O)Cn2ncc3c([nH]c4ccccc43)c2=O)c1,1%,nt,nt,i,-4%,i
Cc1cc2c(cc1NC(=O)c1ccccc1Cl)n(C)c(=O)c(=O)n2C,-20%,nt,nt,i,-14%,i
Cc1cc(C)c(OCC(=O)NCC(c2ccco2)N2CCCCC2)c(C)c1 (configuration not stated),?,-1%,-6%,i,?,i
Cc1ccc(-c2cc(C(=O)N3CC4(C)CC3CC(C)(C)C4)no2)cc1 (configuration not stated),18µM*,5%,0%,i,10µM*,i
CCN(CCNC(=O)C1CCC(=O)N1Cc1ccc(C)cc1)c1ccccc1 (configuration not stated),-19%,6%,0%,i,-16%,?
COc1ccccc1-n1c(-c2ccccc2)c[n+]2c1CCc1ccccc1-2,0.33µM*,13µM*,15µM*,3.3µM*,0.013µM*,i
CN(C)CCCC1Sc2ccccc2Sc2ccccc21 (configuration not stated),?,?,23µM*,?,?,i
Cc1cc(NC(=S)N(Cc2ccc(Br)cc2)Cc2ccc(C(=O)O)cc2)ccc1Cl,-17%,?,?,i,?,i
O=C(Nc1cccc2c(=O)cc(-c3nn[nH]n3)oc12)c1ccc(OCCCCc2ccccc2)cc1,9%,nt,nt,nt,-14%,nt
CNc1cncc(-c2ccc(OC)cc2OC)n1,?,15%,?,i,-23%,i
O=C1N[C@@H](c2ccccc2)COC(=O)[C@H](Cc2ccc(F)cc2)CC/C=C/C[C@H]1CC(=O)N(CCO)Cc1ccccc1,18µM*,?,?,i,15µM*,i
O=C(Cc1coc2ccc3ccccc3c12)Nc1nccs1,15µM*,-8%,-2%,i,?,i
Cc1cccc(N2CCN(C(=O)c3cc4n(n3)C(C(F)(F)F)CC(c3ccco3)N4)CC2)c1C (configuration not stated),21µM*,?,?,?,15µM*,?
